Structures are written as SMILES. Records with an inconclusive call do not appear. A call without a number means that no potency is given here. Activity calls are given as the source filed them. Calls come from the whole dose curve.

The record followed here is PubChem BioAssay (Tox21).

In the test the target is Beta-2 adrenergic receptor (Homo sapiens) (UniProt P07550). The experiment in a line: Adrenergic beta2 receptor (ADRB2) small molecule agonists, cell-based qHTS assay (AID 1963593).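 Note: CHO cells stably overexpressing human ADRB2.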 Particulars: CHO-ADRB2 cells, cAMP HTRF, 30 min; series mostly up to 92.4 µM. The essentials: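 CHO cells stably over-expressing ADRB2 were plated overnight at 37C, then dosed with compounds plus a stimulation mix containing 100uM IBMX and 25uM Ro-20-1724 for 0.5hr at room temperature. cAMP was measured by HTRF competition, 1hr.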
On the technique in general: In qHTS, concentration-response curves come from the screen itself.

Chain of Beta-2 adrenergic receptor (Homo sapiens) (P07550 whole entry, looked up): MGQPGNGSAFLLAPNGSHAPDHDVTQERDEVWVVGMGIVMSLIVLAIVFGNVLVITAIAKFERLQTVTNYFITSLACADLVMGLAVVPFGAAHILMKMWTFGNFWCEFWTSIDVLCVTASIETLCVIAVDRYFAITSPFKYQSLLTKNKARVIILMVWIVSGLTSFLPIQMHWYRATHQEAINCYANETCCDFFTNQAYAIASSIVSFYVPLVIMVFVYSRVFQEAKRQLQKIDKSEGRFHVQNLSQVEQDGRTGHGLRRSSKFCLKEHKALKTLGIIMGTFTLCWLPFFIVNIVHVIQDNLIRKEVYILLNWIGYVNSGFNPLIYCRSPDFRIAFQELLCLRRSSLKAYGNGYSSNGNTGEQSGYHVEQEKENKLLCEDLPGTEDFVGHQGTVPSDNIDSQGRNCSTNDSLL

For `O=C(O)CNc1ccccc1`, the Potency result was “inactive”.
For `NCc1ccc(S(N)(=O)=O)cc1`, the Potency entry was “inactive”.
With `O=C(O)C1CCC(C(=O)O)CC1` (configuration not stated), the Potency result is “inactive”.
On to `CCCCCCCCOCCC#N`, for which the Potency result was “inactive”.
As for `CC(N)CN` (configuration not stated), the Potency entry is “inactive”.
Turning to `O=C1c2cccc(O)c2C(=O)c2c(O)cccc21`, the Potency result is “inactive”.
Consider `COc1ccc(N)c(OC)c1`, for which the Potency entry is “inactive”.
As to `NCc1cccc(CN)c1`, the Potency result was “inactive”.
For the compound `C=CCOCC(CO)(COCC=C)COCC=C`, the Potency result was “inactive”.
On to `O=C(c1ccccc1)C1(O)CCCCC1`, for which the Potency entry was “inactive”.
The same measure for `CC(C)C(=O)OCCOc1ccccc1`: “inactive”; for `N=C(N)c1ccccc1`: “inactive”.
In the case of `CC(=O)O[C@@H]1CC2C3CCc4cc(OC(=O)c5ccccc5)ccc4C3CCC2(C)[C@H]1OC(C)=O` (some centres not stated), the Potency entry is “inactive”.
In the case of `CCOC(=O)CC(C(C)=O)C(C)=O`, the Potency entry is “inactive”.
As for `CSc1cnccn1`, the Potency result is “inactive”.
For `CC12CC3CC(C)(C1)CC(N)(C3)C2`, the Potency entry was “inactive”.
With `c1ccc(CCc2ccccc2)cc1`, the Potency result is “inactive”.
In the case of `CC(C)C(=O)Nc1cccc(C2CN3CCSC3=N2)c1` (configuration not stated), the Potency entry is “inactive”.
For `CC/C=C\CCOC(=O)C(C)C`, the Potency result is “inactive”.
As for `CCC(C)(C)C1CCC(OC)CC1` (configuration not stated), the Potency entry was “inactive”.
As to `CCCC[C@H]1CN(CC2CCOCC2)C(=O)OC12CCN(C1(C)CCN(C(=O)c3c(C)ncnc3C)CC1)CC2`, the Potency entry was “inactive”.
For `CC(C[N+](C)(C)C)OC(N)=O` (configuration not stated), the Potency result was “inactive”.
`C1COC1`: the Potency result is “inactive”.
To `CCOC(C)(C)C` belongs “inactive”; to `CN(C)C(=O)Oc1ccc[n+](C)c1`, “inactive”.
For `O=C[O][Al]([O]C=O)[O]C=O`, the Potency entry is “inactive”.
With `CN(C)C(=S)SC(=S)N(C)C`, the Potency entry was “inactive”.
Take `C=C(C)C(=O)NCCCN(C)C`: the Potency entry was “inactive”.
In the case of `CCCCCCN`, the Potency result was “inactive”.
Take `C=CCOC(=O)CCCCCC`: the Potency result is “inactive”.
With `CC(C)C(=O)c1c(C(C)C)nn2ccccc12`, the Potency entry is “inactive”.
As for `COc1cccc(Br)c1`, the Potency result is “inactive”.
As for `CCOC(/C=C(\C)CCC=C(C)C)OCC`, the Potency entry was “inactive”.
The same measure for `CO[Si](CCCNCCC[Si](OC)(OC)OC)(OC)OC`: “inactive”; for `Cc1ccc(-c2ccccc2)cc1`: “inactive”.
The same measure for `CCN(CC)CCN`: “inactive”.
Turning to `CCCCCCCCC(=O)OCC`, the Potency result is “inactive”.
